According to PubChem BioAssay (NCI):
The panel holds about 83,000 compounds, 20% with a hit somewhere; the sample as a whole holds those more often.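 The endpoint reported here, percent growth, reads 100 for growth as untreated, 0 for no net growth and -100 for all cells dead.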 A number with no mark means an inactive call. Calls of active or inactive are those of the source. How the source made its calls: active means growth percent below 10; inactive means the rest.

Legend:
Test in all cases: NCI-60 one-dose screen, 48 h (100 = growth as untreated, 0 = no growth, -100 = all killed)
Conditions in all cases: 10 µM unless noted
NCI-H23 lung = system: NCI-H23 lung
NCI-H226 lung = system: NCI-H226 lung
NCI-H322M lung = system: NCI-H322M lung
HOP-62 NSCLC = system: HOP-62 NSCLC
NCI-H460 lung = system: NCI-H460 lung
HOP-92 NSCLC = system: HOP-92 NSCLC
NCI-H522 lung = system: NCI-H522 lung
A549/ATCC NSCLC = system: A549/ATCC NSCLC
786-0 renal = system: 786-0 renal
COLO 205 colon = system: COLO 205 colon
DU-145 prostate = system: DU-145 prostate
K-562 leukemia = system: K-562 leukemia
MALME-3M melanoma = system: MALME-3M melanoma
MDA-MB-231 breast = system: MDA-MB-231 breast
RXF 393 renal = system: RXF 393 renal
SF-268 CNS = system: SF-268 CNS
SF-295 CNS = system: SF-295 CNS
SF-539 CNS = system: SF-539 CNS
UACC-257 melanoma = system: UACC-257 melanoma
M14 melanoma = system: M14 melanoma

Structure (SMILES) | growth (NCI-H23 lung) | growth (NCI-H226 lung) | growth (NCI-H322M lung) [%] | growth (HOP-62 NSCLC) | growth (NCI-H460 lung) | growth (HOP-92 NSCLC) | growth (NCI-H522 lung) | growth (A549/ATCC NSCLC) | growth (786-0 renal) | growth (COLO 205 colon) | growth (DU-145 prostate) | growth (K-562 leukemia) | growth (MALME-3M melanoma) | growth (MDA-MB-231 breast) | growth (RXF 393 renal) | growth (SF-268 CNS) | growth (SF-295 CNS) | growth (SF-539 CNS) | growth (UACC-257 melanoma) | growth (M14 melanoma)
CN(C)Cc1ccc(NC(=O)c2cncc(C#Cc3cnc(N)c4ncccc34)c2)cc1C(F)(F)F | 42.1% | 76.7% | 97 | 79.8% | 13.3% | 73.9% | 94.6% | -15.4% (active) | -73.4% (active) | 44.6% | 64.1% | -26.1% (active) | -6.72% (active) | -68.6% (active) | -49.1% (active) | 55.9% | 76.4% | 58.4% | 36.9% | -54.7% (active)
CCOC(=O)c1nnn(-c2no[n+]([O-])c2-c2ccc(OC)cc2)c1COc1cccc2cccnc12 | 31.6% | 8.91% (active) | 98.8 | 30.6% | 8.47% (active) | 17.6% | -52.7% (active) | 71.9% | 25.8% | -25% (active) | 11.8% | 11.9% | 68.6% | 17% | 22.5% | 21.8% | 33.4% | -3.16% (active) | 59.1% | 12.4%
O=c1c2ccccc2n(C[C@H]2CO2)c2ccccc12 | -58.2% (active) | 51.4% | 20 | -12.8% (active) | -40.5% (active) | -3.5% (active) | -37.5% (active) | -37.2% (active) | -14.1% (active) | 2.46% (active) | 2.26% (active) | 8.2% (active) | -74.3% (active) | 5.95% (active) | -67.1% (active) | -8.61% (active) | 5.39% (active) | -22.1% (active) | -10.1% (active) | 6.45% (active)
O=C(c1c[nH]c2ccccc12)c1n[nH]c(=S)n1-c1ccc([N+](=O)[O-])cc1 | 91.8% | 77.8% | 94.7 | 87.4% | 95.7% | 80.3% | 84.7% | 81% | 115% | 96.8% | 109% | 83.3% | 106% | 91.3% | 102% | 95.4% | 104% | 94.1% | 99% | 95.9%
O=CCCCOCc1ccccc1 | 96.4% | 96.5% | 110 | 93.2% | 107% | 90.6% | 88.5% | 95.3% | 98.4% | 109% | 102% | 104% | 95.8% | 101% | 113% | 103% | 95.1% | 101% | 103% | 96.4%
Cc1c(O)cc(-c2cnc(N/N=C/c3ccccc3)s2)c(O)c1C | 97.7% | 92.4% | 97.6 | 107% | 102% | 92.6% | 82.3% | 94.1% | 117% | 111% | 105% | 89.9% | 107% | 101% | 102% | 91.6% | 103% | 100% | 95.5% | 95.9%
COc1cc(/C=C/C(=O)c2cccc(-n3cc(-c4ccc(Cl)cc4)[nH]c3=O)c2)ccc1O | 97.5% | 101% | 92.6 | 130% | 93.7% | 56.9% | 23.4% | 77.3% | 84.3% | 124% | 78.1% | 17.9% | 87.8% | 86% | 23.7% | 71.7% | 76.7% | 84.2% | 68% | 85.8%
CN(C)/C(N)=N/N=C(\c1ccccc1)c1ccccn1 | 95.7% | 97.3% | 83.1 | 110% | 101% | 87.2% | 95.5% | 107% | 99.9% | 106% | 97.7% | 96.7% | 93.3% | 88.1% | 98.5% | 92.6% | 106% | 103% | 112% | 93%
Nc1ccc(Br)cc1C(F)(F)F | 95.3% | 105% | 119 | 102% | 111% | 104% | 103% | 102% | 105% | 102% | 116% | 97.1% | 114% | 103% | 116% | 108% | 119% | 97% | 104% | 106%
C=C1C(=O)O[C@H]2[C@H]1CC/C(COC(=O)/C=C\C(=O)NCc1ccc(Cn3c(=O)sn(CCCCl)c3=O)cc1)=C\CC[C@@]1(C)O[C@@H]21 | 84.1% | 92.9% | 107 | 87.7% | 93.4% | 81.7% | -12% (active) | 92.7% | 67.7% | 4.69% (active) | 45.9% | 26.7% | 49.6% | 71.9% | 86.9% | 93.5% | 99.4% | 79.9% | 68.9% | 40.4%
COc1ccc(-c2cc(C(=O)N3N=C(c4ccc(N)cc4)CC3c3ccc(Cl)cc3)c3ccccc3n2)cc1 (stereo not given) | 48.1% | 76.5% | 52.4 | 36.3% | 12.8% | 45.4% | -3.25% (active) | 16.9% | 25.4% | 2.76% (active) | 13.9% | 7.4% (active) | 79% | 44.2% | 21.6% | 35% | 21.6% | 5.56% (active) | 55.2% | 9.68% (active)
CCOC(=O)C/C(=N\Nc1cc(=O)[nH]c2ccc(OC)cc12)C(=O)OCC | 99.4% | 97.6% | 94.9 | 105% | 100% | 87.2% | 109% | 105% | 107% | 114% | 99.6% | 89.3% | 104% | 98.4% | 96.4% | 98% | 101% | 90.9% | 108% | 102%
c1cc(OCCN2CCCCCC2)ccc1CNc1ccc2nc(CCC3CCCCC3)[nH]c2c1 | 82.6% | 60.8% | 81.7 | 60.5% | 68.3% | 23.3% | 68.5% | 70.8% | 54.2% | -48% (active) | 69.8% | 3.02% (active) | -72.6% (active) | 25.5% | 56.2% | 69.9% | 79.1% | 72.8% | 31.8% | -69.9% (active)
CN(C)c1ccc(CNCCO)cc1 | 107% | 91.9% | 104 | 76.3% | 105% | 75.1% | 43.5% | 76% | 86.1% | 85.7% | 105% | 97.9% | 103% | 110% | 113% | 101% | 103% | 97.5% | 85.4% | 96.7%
CN(C)c1ccc([C@@H](C(=O)Nc2cccc([N+](=O)[O-])c2)N(C(=O)c2cc3ccccc3[nH]2)c2cccc([N+](=O)[O-])c2)cc1 | 97.5% | 97.5% | 95 | 88.7% | 98.2% | 70.9% | 92.3% | 92.9% | 95.5% | 102% | 107% | 100% | 96.5% | 96.5% | 100% | 97.4% | 100% | 90.3% | 93.4% | 93.7%
